The record followed here is ChEMBL document CHEMBL3988442, “University of Dundee, Small-Polar-MMV Screening Library” (2021).

For assay [1], the target named is T1, Aspartate--tRNA(Asp/Asn) ligase (Mycobacterium tuberculosis (strain ATCC 25618 / H37Rv)) (UniProt P9WFW3). Further: in the data most compounds retested in dose-response had high values.
T1 sequence (whole entry): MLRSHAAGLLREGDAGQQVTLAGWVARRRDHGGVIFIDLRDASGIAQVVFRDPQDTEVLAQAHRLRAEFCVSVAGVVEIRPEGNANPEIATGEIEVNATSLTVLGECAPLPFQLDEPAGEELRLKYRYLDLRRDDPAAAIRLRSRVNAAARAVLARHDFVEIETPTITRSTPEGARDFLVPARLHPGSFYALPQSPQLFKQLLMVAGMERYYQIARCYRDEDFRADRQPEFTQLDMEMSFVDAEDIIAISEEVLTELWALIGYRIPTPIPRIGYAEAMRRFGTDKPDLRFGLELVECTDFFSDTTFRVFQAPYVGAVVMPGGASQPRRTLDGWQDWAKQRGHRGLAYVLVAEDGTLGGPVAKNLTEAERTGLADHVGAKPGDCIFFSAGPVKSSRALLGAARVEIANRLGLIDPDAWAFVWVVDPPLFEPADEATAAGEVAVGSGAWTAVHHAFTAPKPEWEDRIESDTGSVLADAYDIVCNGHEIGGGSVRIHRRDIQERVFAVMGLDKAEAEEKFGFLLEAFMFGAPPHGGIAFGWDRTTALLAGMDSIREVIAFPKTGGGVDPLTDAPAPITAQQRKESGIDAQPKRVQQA
In words: Assay for Asp RNA synthetase-1 from Mycobacterium tuberculosis. The class given is functional. Set-up: scale not given: direction of the effect not stated beside the values. The conditions noted are these: 30 µM.

Assay [2] concerns the target Shiga toxin 2 (Escherichia coli O157:H7) (UniProt P09385+P09386). In words: E. coli 0.157:H7 Shiga Toxin SOP - stx2 screening assay. Type of assay: functional. Also on record: scale not given: direction of the effect not stated beside the values. The conditions noted are these: 30 µM.

As for `Cc1ccc(C)c(CNC(=O)NC(C)(C(=O)O)c2ccco2)c1` (stereo not given), the Percent Effect in assay [1] stood at 4.16%; in assay [2] it was 17%.
On to `CN1CCC(CCNC(=O)c2ccc(N(C)S(C)(=O)=O)cc2Cl)CC1`, for which the values for the Percent Effect in assay [1] and in assay [2] were 1.1% and -50.8%, respectively.
Regarding `COCC(NC(=O)c1ccc[nH]1)c1cccc(C(F)(F)F)c1` (stereo not given), the Percent Effect is -2.7% in assay [1] and -17.9% in assay [2].
In the same order, the values of `O=C(c1ccc(NC2CC2)nc1)N1CCCC(n2cccn2)C1` (stereo not given) are -1.7% and 14.7%.
With `CCN(C(=O)CS(=O)(=O)Cc1cc(Cl)c2c(c1)OCCCO2)C1CC1`, the results for the Percent Effect in assay [1] and in assay [2] were -0.343% and 4.47%, respectively.
Take `Cc1cc(C)cc(N(C)S(=O)(=O)c2cc(C(=O)O)cs2)c1`: the figures for the Percent Effect in assay [1] and in assay [2] were 2.79% and -3.14%, respectively.
On to `Cc1nc(C)c(CC(=O)Nc2nnc(C)s2)c(=O)[nH]1`, for which the Percent Effect in assay [1] was -2.12%; in assay [2], 19%.
As for `O=C(N1CCCO1)[C@@]12CCO[C@@H]1CCN(Cc1ccccc1)C2`, the Percent Effect in assay [1] was -1.34%; in assay [2], -5.88%.
With `Cc1cc(C)c2nc(CN3CCCC(c4cc[nH]n4)C3)cc(O)c2c1` (stereo not given), the Percent Effect in assay [1] was 4.05%; in assay [2], 0.0646%.
In the same order, the values of `CC(NC(=O)NCCNc1cnccn1)c1cccs1` (stereo not given) are -0.971% and -34.6%.
For `COc1ccc(CCNC(=O)C2CCC(Cn3cnnn3)CC2)cc1` (stereo not given), the Percent Effect was -2.03% in assay [1] and -4.05% in assay [2].
As to `CN(C)Cc1ccc(C2CCCCN2C(=O)c2cccc(CO)n2)cc1` (stereo not given), the figures for the Percent Effect in assay [1] and in assay [2] were -3.06% and 0.431%, respectively.
Turning to `CC(C)c1nc(CN2CCCCC2)cs1`, the Percent Effect in assay [1] is -3.66%; in assay [2] it was 7.17%.
As for `Cc1noc(CN2Cc3ccccc3CC2c2nnc(C)o2)n1` (stereo not given), the Percent Effect is -2.54% in assay [1] and -7.76% in assay [2].
`O=C(C1CCOC1)N1CCc2ncc(CNc3ccccn3)n2CC1` (stereo not given): the Percent Effect was -0.229% in assay [1] and -21.5% in assay [2].
In the same order, the values of `Cc1cccc(C(=O)N(C)Cc2cc(Br)cs2)n1` are -0.0599% and -8.77%.
On to `CC(=O)c1cc(CC(=O)NCc2c(F)cccc2F)cs1`, for which the Percent Effect in assay [1] is -0.993%; in assay [2], 4.94%.
Turning to `CCC(=O)N1CCC(Cc2ccccc2-c2ccccc2)(C(N)=O)C1` (stereo not given), the Percent Effect was -7.87% in assay [1] and 6.14% in assay [2].
For `Cc1cnc2n1CCN(C)C21CCN(C(=O)CC(C)C)CC1`, the Percent Effect in assay [1] was -4.25%; in assay [2], -6.62%.
`Cc1noc(C(C)N2CCN(CCC(=O)N3CCCCC3)CC2)n1` (stereo not given): the Percent Effect was -2.64% in assay [1] and 7.71% in assay [2].
Taken in the same sequence, the figures for `Cc1ccc(C)n1-c1ccc(C(=O)NCCNc2ncccn2)cc1` were 5.76% and 7.86%.
In the case of `Cc1nnc2n1CCN(Cc1ncc(-c3ccc(Cl)cc3)o1)C2`, the Percent Effect in assay [1] was -2.3%; in assay [2], 25.1%.
In the same order, the values of `O=C1CC(N(C(=O)c2ccc3c(c2)CCC3)C2CC2)C(=O)N1` (stereo not given) are 0.714% and 6.53%.
As for `Cc1ccc(O)c(CNC2CCc3nc(C(C)C)nn3C2)n1` (stereo not given), the Percent Effect in assay [1] stood at 2.88%; in assay [2] it was 1.45%.
Taken in the same sequence, the figures for `O=C(Cc1ccccc1F)N1CCN(C(=O)c2cccc(F)c2)CC1` were 23.6% and -39.5%.
Turning to `Cc1ccoc1C(=O)NCC(Cc1ccc(F)cc1)C(N)=O` (stereo not given), the Percent Effect is -2.1% in assay [1] and 9.66% in assay [2].
For the molecule `CCN1CCCC1CN(CCN(C)C)S(=O)(=O)c1ccc(C#N)cc1` (stereo not given), the Percent Effect in assay [1] was -3.16%; in assay [2] it was -8.05%.
With `Cc1nn(C)c(C)c1CCC(=O)N1CCCC1Cn1cccn1` (stereo not given), the Percent Effect in assay [1] is -0.943%; in assay [2] it was 2.75%.
Regarding `CCc1ccc(OCC(O)CN2CCN(S(C)(=O)=O)CC2)cc1` (stereo not given), the Percent Effect is -0.577% in assay [1] and 22.4% in assay [2].
On to `COc1ccnc(N2CCN(C(=O)Cc3ccc(C#N)cc3)CC2)n1`, for which the Percent Effect stood at 4.99% in assay [1] and 8.53% in assay [2].
For the molecule `CNC(=O)CC1CCN(Cc2nc(-c3cccc(Cl)c3)oc2C)CC1`, the Percent Effect was 4.32% in assay [1] and -21.3% in assay [2].
For `COc1ccc(S(=O)(=O)NCc2cccnc2N(C)C)cc1F`, the results for the Percent Effect in assay [1] and in assay [2] were -1.03% and -9.13%, respectively.
On to `Cn1cc2c(n1)C(COCC1CC1)CN(Cc1ccccn1)C2` (stereo not given), for which the Percent Effect in assay [1] is -2.25%; in assay [2], 9.17%.
Regarding `COC(=O)c1cccn1C1CCN(Cc2ccccc2)CC1`, the Percent Effect in assay [1] was 0.995%; in assay [2], -6.65%.
As to `CCN1CCn2c(C)cnc2C12CCN(C(=O)c1ccc(Cl)cc1)CC2`, the results for the Percent Effect in assay [1] and in assay [2] were 2.04% and 8.49%, respectively.
As to `CC(=O)N1CCN(C(=O)CCCc2nc(C(C)C)no2)CC1`, the Percent Effect in assay [1] was 5.17%; in assay [2], -7.36%.
For `CC(NC(=O)C1=NN(C)C(=O)CC1)c1ccc(F)cc1F` (stereo not given), the Percent Effect in assay [1] was -4.46%; in assay [2] it was -6.55%.
`COC(=O)c1cc(OCC2CCC2)cc(C(=O)N[C@H]2CC[C@H](O)CC2)c1`: the Percent Effect in assay [1] was 9.23%; in assay [2] it was -30.2%.
For `CCc1nc(C2CCCN2C(=O)CCCn2cccn2)no1` (stereo not given), the results for the Percent Effect in assay [1] and in assay [2] were -0.232% and -5.5%, respectively.
Taken in the same sequence, the figures for `CC(=O)c1cccc(S(=O)(=O)N2CSCC2C(=O)NCC(F)(F)F)c1` (stereo not given) were -1.82% and -13.6%.
Taken in the same sequence, the figures for `CC(C)n1ccnc1CN1CCCN(C(=O)c2nccnc2N)CC1` were -6.9% and -13.7%.
In the same order, the values of `COCCC(=O)N1CC2(CCN(Cc3ccoc3)C2)C1` are 5.6% and -19.5%.
Turning to `CCOC(=O)CN1CCC(C(=O)c2cc(F)ccc2F)CC1`, the Percent Effect was -0.233% in assay [1] and -13.5% in assay [2].
`CN(Cc1nnc(C2CC2)n1C)C1CCN(Cc2ccon2)C1` (stereo not given): the Percent Effect stood at 12.3% in assay [1] and 14.2% in assay [2].
In the case of `Fc1cccnc1CN1CCCCC1c1ccn2ccnc2n1` (stereo not given), the values for the Percent Effect in assay [1] and in assay [2] were 1.4% and -17.1%, respectively.
With `CNC(=O)[C@@]12CCCN(c3ncccn3)[C@@H]1CN(C(=O)NC(C)C)C2`, the values for the Percent Effect in assay [1] and in assay [2] were 1.62% and -25.1%, respectively.
With `Cc1noc(C)c1CN1CC[C@@H](OCC2CC2)[C@@H](Cc2ccccc2)C1`, the figures for the Percent Effect in assay [1] and in assay [2] were 0.779% and 16%, respectively.
On to `O=C(CCNc1ncccn1)NCCOc1ccc2c(c1)CCC2`, for which the Percent Effect in assay [1] was determined as 1.63%; in assay [2], 35.6%.
Consider `CC(C(=O)N1CCCN(Cc2ccc(C#N)cc2)CC1)n1ccnc1` (stereo not given), for which the Percent Effect in assay [1] is -0.834%; in assay [2], 29.9%.
Turning to `O=C(CCn1ccc2cc(Br)ccc21)NCc1ccc(C(=O)O)cc1`, the Percent Effect in assay [1] is 8.3%; in assay [2], 30.7%.
